Compound activity: PubChem BioAssay, Center for Chemical Genomics, University of Michigan
HIV TAR-Tat: HIV-1 TAR-Tat binding disruption; actives 0.6% (n = 100,000); z-score (concentration not given with the values); HIV-1 TAR RNA, Tat peptide displacement FRET; active compounds read high; active = z-score of 3 or more in at least 2 runs
CDC25B CDK2 inh: human CDC25B-CDK2/CyclinA binding inhibition; P30305+P24941; HTRF CDC25B-CDK2/CyclinA binding, anti-His/anti-Flag; active compounds read high; z-score (test concentration not listed); actives 0.72% (n = 94,000); AID 1259370; in the data active = z-score above about 3.2
Of the large screens only hits and unclear results are named; the others gave an inactive call; ! = a repeat was not active. Shown are actives, neighbours in structure and some others; about 0.9% of the full set was active somewhere.

Nc1ncnc2c1ccn2[C@@H]1O[C@H](CO)[C@H](O)C1O (stereo not given in full)	none (no result: CDC25B CDK2 inh)
C=CCOC(=O)COc1cc(C)cc2oc(=O)c3c(c12)CCCC3	none (no result: HIV TAR-Tat)
CN1CCC[C@@H]1Cc1c[nH]c2ccc(Nc3ncccc3[N+](=O)[O-])cc12	none (no result: HIV TAR-Tat)
c1ccc2c(c1)[nH]c1cnccc12	none (no result: CDC25B CDK2 inh)
CCCOc1ccc(C2SCC(=O)Nc3c2c(=O)[nH]n3C(C)CC)cc1 (stereo not given)	none
CN1CSC2=C(C#N)C(c3cccc(Br)c3)CC(=O)N2C1 (stereo not given)	CDC25B CDK2 inh 5.23
CN1CCc2nc(SCc3cccnc3)c(C#N)cc2C1	CDC25B CDK2 inh 19
Cc1ccc(C2SCC(=O)Nc3c2c(=O)[nH]n3C(C)C)cc1 (stereo not given)	none
COc1cc2c(cc1O)C(C)NCC2 (stereo not given)	none (no result: CDC25B CDK2 inh)
C=CC[N+]12CN3CN(CN(C3)C1)C2	CDC25B CDK2 inh 4.34 (no result: HIV TAR-Tat)
C[C@@H]1NCCc2cc(O)c(O)cc21	HIV TAR-Tat 19.3 (no result: CDC25B CDK2 inh)
Fc1cc(F)cc(C2NCc3ccccc3-n3cccc32)c1 (stereo not given)	none
Nc1c(C(=O)NCc2ccccc2)c2nc3ccccc3nc2n1Cc1ccco1	CDC25B CDK2 inh 12.3
COC(=O)c1sc2nc3c(cc2c1N)CN(C)CC3	none
C(SCc1nn[nH]n1)c1nn[nH]n1	none (no result: HIV TAR-Tat)
Cc1c2ccncc2c(C)c2c1[nH]c1ccccc12	CDC25B CDK2 inh 4.19
CCC1(C(=O)c2ccc(Cl)cc2)C2c3cc(Br)ccc3OC(=O)C21C(=O)OC (stereo not given)	none
CCOC(=O)C12C(=O)Oc3ccc(Br)cc3C1C2(CC)C(=O)c1ccccc1 (stereo not given)	CDC25B CDK2 inh 15.2
Fc1cccc(CNCCc2c[nH]c3ccccc23)c1	CDC25B CDK2 inh 8.01
C[C@H](N)[C@H](O)c1ccc(O)c(O)c1	HIV TAR-Tat 8.24 (no result: CDC25B CDK2 inh)
COc1ccc(C2NCc3ccccc3-n3cccc32)cc1OC (stereo not given)	none
CCc1ccc(CNCCc2c[nH]c3ccccc23)cc1	none
O=[N+]([O-])Nc1ccc(C(F)(F)F)cn1	none (no result: HIV TAR-Tat)
COc1ccc2nc(NC(=O)Cn3cnc4nc5c(cc4c3=O)CCCC5)sc2c1	none (no result: CDC25B CDK2 inh)
CCC(C)n1[nH]c(=O)c2c1NC(=O)CSC2c1ccc(F)cc1 (stereo not given)	none
c1ccc(CNCCc2c[nH]c3ccccc23)cc1	none
CC1(C)CC(n2[nH]c(=O)c3c2NC(=O)CSC3c2ccc(Cl)cc2)CCO1 (stereo not given)	none
COc1cc2c(cc1O)C[C@H]1c3c(cc(O)c(OC)c3-2)CCN1C	HIV TAR-Tat 12.9 (no result: CDC25B CDK2 inh)
Cc1cccc(CNCCc2c[nH]c3ccccc23)c1	CDC25B CDK2 inh 15.7
CN1C2CCC1CC(=NOC(=O)C1CCCCC1)C2	none (no result: HIV TAR-Tat)
CNCCc1c[nH]c2ccc(O)cc12	CDC25B CDK2 inh 9.78 (no result: HIV TAR-Tat)
Cc1nc(-c2ccc(Cl)cc2)nc(OC(=O)N(C)C)c1C	none (no result: HIV TAR-Tat)
NC(N)=N/N=C/c1ccc(/C=N/N=C(N)N)cc1	CDC25B CDK2 inh 7.64 (no result: HIV TAR-Tat)
N#CC1=C(N)Oc2c(c(=O)oc3ccccc23)C1c1cccc(Br)c1 (stereo not given)	none (no result: HIV TAR-Tat)
Cc1cc2c(C(C)C)c(O)c(O)c(C=O)c2c(O)c1-c1c(C)cc2c(C(C)C)c(O)c(O)c(C=O)c2c1O	HIV TAR-Tat 25.5!
CN1CCc2cc(O)cc3c2[C@H]1Cc1ccc(O)c(O)c1-3	none (no result: HIV TAR-Tat)
CCCCCCn1cc(C(=O)c2cccc3ccccc23)c2ccccc21	none (no result: CDC25B CDK2 inh)
O=C(Nc1ccccc1)Nc1cnns1	CDC25B CDK2 inh 20.2
CCOc1ccc(C2SCC(=O)Nc3c2c(=O)[nH]n3C(C)CC)cc1 (stereo not given)	none
CCCCCn1c(N)c(C(=O)OC)c2nc3ccccc3nc21	none
CCN1CCN(c2ncnc3[nH]ccc23)CC1	none
CN1CC=C(c2noc(CCC(=O)Nc3nccs3)n2)CC1	none
CCOC(=O)CSC1c2ccccc2Nc2c1cnc(Cl)c2C#N (stereo not given)	none (no result: HIV TAR-Tat)
Clc1cccc(C2CC(c3cccnc3)Nc3nnnn32)c1 (stereo not given)	none (no result: HIV TAR-Tat)
CNCCc1c[nH]c2ccccc12	none (no result: HIV TAR-Tat)
CSc1ccc(C2NCc3ccccc3-n3cccc32)cc1 (stereo not given)	none
CC(N)[C@H](O)c1ccc(O)c(O)c1 (stereo not given in full)	none (no result: HIV TAR-Tat)
Cc1nccc2c1[nH]c1ccccc12	HIV TAR-Tat 19.1
